In all, about 35,000 sequences were measured (“fluorescence intensity (a.u.)”: median about 10,000, highest 2% from about 52,000 on). This excerpt belongs to a sample that is enriched for the highest values.
Biological target: T1, OsWOX13 (Oryza sativa, UniProt Q5QMM3 1-267)
T1 sequence: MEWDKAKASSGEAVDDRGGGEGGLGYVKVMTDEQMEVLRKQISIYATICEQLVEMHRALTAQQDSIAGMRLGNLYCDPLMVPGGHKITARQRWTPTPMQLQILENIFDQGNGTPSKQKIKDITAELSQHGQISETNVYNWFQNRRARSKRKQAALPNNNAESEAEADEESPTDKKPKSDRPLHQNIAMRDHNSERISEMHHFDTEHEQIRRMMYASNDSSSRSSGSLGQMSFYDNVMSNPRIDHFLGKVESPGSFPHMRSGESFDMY
Assay: protein-binding microarray (RPBM); PBS, 2% BSA, 51.3 ng/ul salmon testes DNA, 50 uM zinc acetate, 200 nM TF, 25 C, 1 h; high values mean tight binding
Settings: protein: recombinant; tags: N-terminal polyhistidine and DsRed monomer fusion (pET32a); label: CyDye5-dUTP incorporated in the synthesized complementary strand; 3' TTTTT single-stranded linker to array surface; dsDNA, one strand shown
Summary of the method: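 Ni–NTA purification followed expression in E. coli BL21-CodonPlus of transcription factors fused N-terminally to a polyhistidine tag and DsRed. At 200 nM in PBS with 2% BSA, salmon testes DNA and 50 µM zinc acetate, the protein was incubated for 1 h at 25 °C with a custom Agilent array that had been primer-extended with Cy5-dUTP and blocked with 2% BSA. After washing, the array was read on an Axon 4000B scanner. The binding signal is per-feature fluorescence intensity in arbitrary units.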

In order of falling binding signal:
1. GATGATTGATTGGGTTGGTTGGAACGTGCGATGGAATGATCGGAGTCACCTAGTGCAG  65400 fluorescence intensity (a.u.)
2. CTGGATTGATTGGGAGTGTTGGGTTTCGGGCTAGATCTGGCGGAGTCACCTAGTGCAG  65200 fluorescence intensity (a.u.)
3. CATCAATTAATTGACATGATACTATCTACCTTGCGTGTCGCGGAGTCACCTAGTGCAG  65000 fluorescence intensity (a.u.)
4. TTGATTGATGGGTAGTAAGGAAACCTTTTGAATGAGTGGTCGGAGTCACCTAGTGCAG  64700 fluorescence intensity (a.u.)
5. TCTGTTGATGAATGGATTGATTGATGGATGGATGGATGGTCGGAGTCACCTAGTGCAG  64100 fluorescence intensity (a.u.)
6. AATGGAGATTGGATCTGATTGGTTGTTGTTGCTTGAGGATCGGAGTCACCTAGTGCAG  62600 fluorescence intensity (a.u.)
7. ACTAATTGACTACTCCCTGAATTTAAAGTTGATGGTCAGTCGGAGTCACCTAGTGCAG  61100 fluorescence intensity (a.u.)
8. AAATGATTGAATCCTAGAAACTCTGACCTATACAAGTGGTCGGAGTCACCTAGTGCAG  60500 fluorescence intensity (a.u.)
9. TTGATTGCGAATGATTGGAGCTGGTTGCTGTTGCTAGATCCGGAGTCACCTAGTGCAG  57800 fluorescence intensity (a.u.)
10. TGCTGGTTGATTGATTGATTGATGGACAAATAGGTAGATGCGGAGTCACCTAGTGCAG  56300 fluorescence intensity (a.u.)
11. TTCTGCTGATTGGAATGACTACAACACTAGAGTTGTCTGTCGGAGTCACCTAGTGCAG  56100 fluorescence intensity (a.u.)
12. AGAAATTGATTATGGATGAGTGCCCTTCTGCCTATTATGTCGGAGTCACCTAGTGCAG  55900 fluorescence intensity (a.u.)
13. AGATGCTGATTGGTTGCGAACTATCTGTTCAATTTGCATCCGGAGTCACCTAGTGCAG  46300 fluorescence intensity (a.u.)
14. ACTATTATATTGATCAATTGATTACATAATTCACGTGTCGCGGAGTCACCTAGTGCAG  43700 fluorescence intensity (a.u.)
15. GTGATTGAAATGGATCCTGGTCGGAAATGAATCCTGGTCGCGGAGTCACCTAGTGCAG  43700 fluorescence intensity (a.u.)
16. AGCTAATAATTACTAATTACTAAGTAATACTTCCTCTGTTCGGAGTCACCTAGTGCAG  41700 fluorescence intensity (a.u.)
17. TCTGATTGCTGTTAGTTGTTGATGAGATGGAGATGGAGATCGGAGTCACCTAGTGCAG  39900 fluorescence intensity (a.u.)
18. CAGAATGACAACATTGACTGATTGACACTAGAAATACATACGGAGTCACCTAGTGCAG  39000 fluorescence intensity (a.u.)
19. TGTTAATTATGCCCTCGGTCCAATTGTGATATTCTGTTGACGGAGTCACCTAGTGCAG  38300 fluorescence intensity (a.u.)
20. GATGATGGATTGGAAAGGCAAGTAAGCTGGAGTAGGTGGTCGGAGTCACCTAGTGCAG  38000 fluorescence intensity (a.u.)
21. GCAGCCTAGATTGACAATAGATGAATTGGAGCTAGTAGTGCGGAGTCACCTAGTGCAG  35400 fluorescence intensity (a.u.)
22. CGTCTGGGGTTTGATTGGGATTGAGGCGAATTCGGGCGGTCGGAGTCACCTAGTGCAG  34000 fluorescence intensity (a.u.)
23. TTCTGATTTGCCCCTATCTTATTGAGATTGCTTGTGTGATCGGAGTCACCTAGTGCAG  30600 fluorescence intensity (a.u.)
24. TATGAATTGACTATTATATTGGCTATGGATGATTTGTAGTCGGAGTCACCTAGTGCAG  30100 fluorescence intensity (a.u.)
25. TGGAAATTGATGGAGGATGATCTGCAATTAGAAAGAAGAACGGAGTCACCTAGTGCAG  29700 fluorescence intensity (a.u.)
26. ATATAATGGGCACTATGATTTGCTCTAAATATTGGTCATTCGGAGTCACCTAGTGCAG  28800 fluorescence intensity (a.u.)
27. CTAATTTAAATTTGTCTCTTTTCTACCCTCAACCATCATTCGGAGTCACCTAGTGCAG  27200 fluorescence intensity (a.u.)
28. ACTGATGAAATATCAAAGTGATTGTCAGACAAAGCGCCATCGGAGTCACCTAGTGCAG  25800 fluorescence intensity (a.u.)
29. ATAGATGAAGAATAAATATGATTGGTAGAGAAGAGAGATGCGGAGTCACCTAGTGCAG  25600 fluorescence intensity (a.u.)
30. TCCTGATTGTTCACAATTGTGCTAGTTCAAACAAGGCAAACGGAGTCACCTAGTGCAG  24800 fluorescence intensity (a.u.)
31. CAAAATTTGATGAATGGAAGGGTCGAAACTGAGTGATTGCCGGAGTCACCTAGTGCAG  23600 fluorescence intensity (a.u.)
32. TTCACAAATTTTGATGCGATGATTAGCTAAGGCATGTTCGCGGAGTCACCTAGTGCAG  23500 fluorescence intensity (a.u.)
33. AGTTGACAGTTCCAATTAATCGTTCATGCGACCCAATTGACGGAGTCACCTAGTGCAG  21500 fluorescence intensity (a.u.)
34. CGTGAGTGAAATTTTAATTACGTGTACATATAGGGGAGTACGGAGTCACCTAGTGCAG  20500 fluorescence intensity (a.u.)
35. GCACTGATTGAATTGAACTGTATAGAACAAAATGAAATTTCGGAGTCACCTAGTGCAG  19600 fluorescence intensity (a.u.)
36. AGCTAATTTATGCATGCATGGATTCCGATGGAGGAGCTGTCGGAGTCACCTAGTGCAG  19400 fluorescence intensity (a.u.)
37. CTTATTCACTTGTGATTGTGATGATTAGCGAACAGAGTTGCGGAGTCACCTAGTGCAG  18700 fluorescence intensity (a.u.)
38. CTGGAATGAGTGGTGGTTGATTGTTTAGTGTTTACTGTTCCGGAGTCACCTAGTGCAG  18500 fluorescence intensity (a.u.)
39. TCCCTGAATTTTAGGAGTGATTGGACCTAAAGTTGAGGAGCGGAGTCACCTAGTGCAG  17200 fluorescence intensity (a.u.)
40. TGGAATGATGTTGGGATTGATGGATGGATGTATGTTTTGTCGGAGTCACCTAGTGCAG  15300 fluorescence intensity (a.u.)
41. TGGCGGATTGATCTGGAGGTGGGCTTGTTGGGGTTGCTGTCGGAGTCACCTAGTGCAG  14400 fluorescence intensity (a.u.)
42. TTACGATGATATATAATTGGACGGAAGCAGCGATCATGCTCGGAGTCACCTAGTGCAG  14100 fluorescence intensity (a.u.)
43. TCTACTAATTTAAAGTTGCAGTGTTCCTCCTCCCTCCTACCGGAGTCACCTAGTGCAG  10700 fluorescence intensity (a.u.)
44. TATAAAATTGATGGTTGGAATTATAAATATTTCGATTGAACGGAGTCACCTAGTGCAG  9830 fluorescence intensity (a.u.)
45. TGGGTAGGGGCAGTTAATTGGGAGGGAATTCCTCCTTCACCGGAGTCACCTAGTGCAG  8890 fluorescence intensity (a.u.)
46. TACCCATCTTCCATTGACAGACAATTGGGCCCCACTCCGCCGGAGTCACCTAGTGCAG  7450 fluorescence intensity (a.u.)
47. ATGATGATGATATACACGCCAAATTGAATTAGAAACTGATCGGAGTCACCTAGTGCAG  6800 fluorescence intensity (a.u.)
48. TAGATGAAATGGGTTGGGTTGATTTGGGTTGAAATATGATCGGAGTCACCTAGTGCAG  6400 fluorescence intensity (a.u.)
49. CCGTTGGATTGGAATCGGAGGGCCTACAATGACTGAGTGCCGGAGTCACCTAGTGCAG  5860 fluorescence intensity (a.u.)
50. GATAACGTGGCCAAATTATATCAGACGTTCATGTTTAGATCGGAGTCACCTAGTGCAG  5800 fluorescence intensity (a.u.)
51. ATCGTAATAGAATATGTCACATTCGGTTTTGGCTCAAGTTCGGAGTCACCTAGTGCAG  5710 fluorescence intensity (a.u.)
52. CCCATGTAGATTGGGCCTGCTTAGTGAAGTCTCACGTAGCCGGAGTCACCTAGTGCAG  5240 fluorescence intensity (a.u.)
53. ATTATTGACAAAAGCATCTCGATATCTTATGGATTAATATCGGAGTCACCTAGTGCAG  4720 fluorescence intensity (a.u.)
54. TACATCCCTACTAATTGTGTCATGTATCAATAATGATATGCGGAGTCACCTAGTGCAG  3560 fluorescence intensity (a.u.)
55. GAGCAATTAGGCTTAAAAGATTCGTCTCGCAAATTAGTCGCGGAGTCACCTAGTGCAG  3540 fluorescence intensity (a.u.)

— publication PMC7819943, “Rice protein-binding microarrays: a tool to detect cis-acting elements near promoter regions in rice”
